The source of these data is PubChem BioAssay AID624291 (National Center for Advancing Translational Sciences (NCATS), 2012).

Molecules are shown by their SMILES. Hit rate of the full screen: of about 350,000 compounds, about 220 (0.063%) were called active. Inconclusive results (about 4%) are left out. Calls follow the shape of the dose curve; as a rule, active = well fitted activation curve with a large enough effect; inconclusive = small, poorly fitted or top-dose-only effect; inactive = no such curve, though single readings can be large or run the other way. What follows is part of a selection rich in actives, with near analogues and random picks from the rest. Where a call stands in place of a potency, no number is given.
Potency is read from the fitted curve at half-maximal effect.

A short description of this experiment: qHTS for Activators of Integrin-Mediated Alleviation for Muscular Dystrophy. Also: nearly all actives have a fitted effect of over 60% in size. As to conditions: alpha7betagal myoblasts, beta-gal FDG fluorescence, 48 h; series mostly up to 38.3 µM. The procedure, abridged:
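Alpha7betagal+/- myoblasts (passage 13) were plated 16-24 hr, then exposed to compounds (1:260 dilution of DMSO stock) for 48 hours at 37C. After MPER lysis, β-galactosidase reporter activity was read as FDG fluorescence (ex 480/em 540) after 30 minutes.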
(In general: qHTS replaces the single test concentration by a dilution series.)
As for `COc1ccc(NC(=O)c2cc(=O)[nH]c3ccccc23)cc1S(=O)(=O)N1CCOCC1`, the Potency result is “inactive”.

With `CNC(=O)c1ccc(CN(C)C(=O)c2cc(C3CC3)nc3c2cnn3C(C)C)cc1`, the Potency result is “inactive”.

As for `COc1ccc(OC)c(C(=O)NC2CCCc3c2cnn3-c2cc(C)cc(C)c2)c1` (stereo not drawn), the Potency result is “inactive”.

Turning to `CC1(C2CC2)NC(=O)N(CC(=O)N2CCN(c3ccccc3F)CC2)C1=O` (stereo not drawn), the Potency result is “inactive”.

`C[C@H](CO)N1C[C@H](C)[C@@H](CN(C)Cc2ccc3c(c2)OCO3)OCc2cnnn2CCCC1=O`: the Potency result was “inactive”.

Regarding `Cn1c(CCN2CCN(c3ccccn3)CC2)nc2cc(NS(=O)(=O)c3ccc(F)cc3)ccc21`, the Potency entry is “inactive”.

For the compound `CCOC(=O)c1cc(-c2sc(NC(=O)c3ccccc3)nc2C)n(-c2ccc(Br)cc2)n1`, the Potency result is “inactive”.

Take `CCN(CC)C(=O)C1=C(C)N(Cc2ccc(F)cc2)C(=O)C(CC(=O)NCc2cccc3ccccc23)C1` (stereo not drawn): the Potency entry was “inactive”.

As for `CCOC(=O)C(=Cc1ccccc1)C(=O)c1ccccc1`, the Potency result is “inactive”.

`O=C(NN=Cc1ccc2c(c1)CCC2)c1ccccc1O`: the Potency entry is “inactive”.

With `Cc1cccc(C(=O)N[C@H](C(=O)NCc2cccs2)C(C)C)c1`, the Potency entry was “inactive”.

With `C#Cc1cc(N2CCN(C(=O)c3ccoc3)CC2)n2nc(-c3cccc(Cl)c3)cc2n1`, the Potency entry was “inactive”.

For the compound `CCCCN1C(=O)C(CC(=O)NCc2cccs2)CC(C(=O)N2CCOCC2)=C1C` (stereo not drawn), the Potency entry was “inactive”.

Consider `COc1ccc(-c2ccc(CN3C(CC(C)C)C(=O)N(Cc4cn(CC5CCCCC5)nn4)CCS3(=O)=O)cc2)cc1` (stereo not drawn), for which the Potency result is “inactive”.

On to `Cc1ccn2c(-c3csc(Nc4ccc(C(=O)O)cc4)n3)c(C)nc2c1`, for which the Potency result was “inactive”.

For the compound `Cc1cc2cc3n(c2nn1)N=C(Cl)CC3`, the Potency entry was “inactive”.

On to `CCN(CC)C(=O)C1=C(C)N(Cc2ccc(C(C)(C)C)cc2)C(=O)C(CC(=O)NCc2cccc3ccccc23)C1` (stereo not drawn), for which the Potency entry was “inactive”.

Take `COc1ncnc2c1ncn2CCCNCCN1CCOCC1`: the Potency result is “inactive”.

With `O=C1[C@H]2[C@@H](c3ccc(C(F)(F)F)cc3)N[C@]3(CCCN(Cc4ccc(Br)cc4)C3=O)[C@H]2C(=O)N1Cc1ccccc1`, the Potency result was “inactive”.

For the compound `Cc1cc(Cl)ccc1C(=O)C1CCCN(C(=O)c2ccc3c(c2)OCO3)C1` (stereo not drawn), the Potency result is “inactive”.

For the compound `Cc1ccccc1C#CC1=CC(=O)CC(C)(C)C1`, the Potency entry was “inactive”.

With `COC(=O)C[C@H]1C[C@@H]2c3cc(NC(=O)Nc4ccccc4)ccc3O[C@@H]2[C@@H](CO)O1`, the Potency result was “inactive”.

As to `O=C(NCCOc1ccccc1)N1[C@H]2CC[C@@H]1C=C(c1ccc(F)cc1OCc1ccccc1)C2`, the Potency entry is “inactive”.

For `O=C(Nc1ccc(Cl)cn1)c1ccccc1-c1ccccc1`, the Potency entry was “inactive”.

For the compound `Cc1cc(C)c2c(=O)n3c(nc2c1)C(CC(C)C)NC(=O)c1cc2ccccc2cc1-3` (stereo not drawn), the Potency entry was “inactive”.

In the case of `COc1ccccc1C(=O)NC(=S)Nc1ccc(N2CCOCC2)cc1`, the Potency entry was “inactive”.

As for `Cc1ccc(S(=O)(=O)N2CCOCC2)cc1NC(=O)c1ccncc1`, the Potency result was “inactive”.

`COCCNC(=O)CSc1nc(N)c(NC(=O)c2ccco2)c(=O)[nH]1`: the Potency result is “inactive”.

Consider `C[C@H]1CN([C@@H](C)CO)C(=O)c2cc(C3=CCCCC3)cnc2O[C@@H]1CN(C)C(=O)Cc1ccccc1`, for which the Potency entry is “inactive”.

On to `O=C(NCCS(=O)(=O)N1CCN(c2ccccc2)CC1)c1cc(=O)c2ccccc2o1`, for which the Potency result is “inactive”.

`CSc1ncnc2c1ncn2CCCNCc1cccs1`: the Potency entry was “inactive”.

Regarding `COc1cc(C(=O)N2CCOC23CCN(Cc2ccccc2)CC3)cc(OC)c1OC`, the Potency entry is “inactive”.

`O=C(NCCN1CCOCC1)C1CCN(S(=O)(=O)c2ccccc2)CC1`: the Potency result was “inactive”.

In the case of `Cc1cccc(C(=O)C(O)(c2ccccc2)C2CCCCC2=O)c1` (stereo not drawn), the Potency entry was “inactive”.

With `O=C(Nc1ccc2c(c1)[C@@H]1C[C@@H](CC(=O)N3CCCCC3)O[C@@H](CO)[C@@H]1O2)NC1CCCCC1`, the Potency entry was “inactive”.

On to `Cc1ccc(-c2ccc(CN3C(C(C)C)C(=O)N(Cc4cn(CCC5OCCO5)nn4)CCS3(=O)=O)cc2)cc1` (stereo not drawn), for which the Potency entry is “inactive”.

`C[C@@H]1CN([C@H](C)CO)S(=O)(=O)c2ccc(C#C[C@@H](C)O)cc2O[C@@H]1CN(C)Cc1ccc(-c2ccccc2)cc1`: the Potency entry was “inactive”.

Turning to `CN1OC[C@@H]2CN[C@H](c3ccc(-c4ccccc4)cc3)C[C@@H]21`, the Potency entry was “inactive”.

With `CC1=C(C(=O)Nc2cccc(C(=O)NCC(C)c3ccccc3)c2)SCCO1` (stereo not drawn), the Potency entry is “inactive”.

Consider `CC(=O)c1ccccc1NC(=O)COC(=O)C1COc2ccccc2O1` (stereo not drawn), for which the Potency result was “inactive”.

In the case of `Cc1ccc(CCNC(=O)CN2C(=O)CSc3ccc(S(=O)(=O)N4CCOCC4)cc32)cc1`, the Potency entry is “inactive”.

Regarding `C[C@@H]1CN([C@H](C)CO)C(=O)c2cc(-c3ccc(F)cc3)cnc2O[C@H]1CN(C)C(=O)c1ccc(F)cc1`, the Potency result was “inactive”.

With `Cc1ccc(-c2nc(C)sc2CC(=O)OCC(=O)Nc2c(F)cccc2F)cc1`, the Potency is 12.6 µM (active).

Take `O=C(c1ccc(CS(=O)Cc2ccccc2Cl)o1)N1CCN(c2ccccc2)CC1` (stereo not drawn): the Potency result was “inactive”.

For the compound `CC1CCCC(NC(=O)COC(=O)c2ccccc2C(=O)N(C)C2CCCCC2)C1C` (stereo not drawn), the Potency entry was “inactive”.

As for `O=C(Nc1cc(F)ccc1F)c1ccc2c(=O)n3c(nc2c1)CCC3`, the Potency entry is “inactive”.

On to `Cc1nc(-c2ccc(F)cc2)c(CC(=O)N(C)CC(=O)Nc2c(C)cccc2C)s1`, for which the Potency entry is “inactive”.

For the compound `O=C1c2ccccc2-c2ccccc2NC1O` (stereo not drawn), the Potency result is “inactive”.

On to `C[C@H](CO)N1C[C@H](C)[C@@H](CN(C)C(=O)c2cnccn2)Oc2ncc(Br)cc2C1=O`, for which the Potency entry is “inactive”.

`C[C@H]1CN([C@@H](C)CO)C(=O)CCCn2nncc2CO[C@@H]1CN(C)S(=O)(=O)c1cccc(C#N)c1`: the Potency entry is “inactive”.

For `CC(OC(=O)c1cccc(S(=O)(=O)N2CCOCC2)c1)C(=O)NCC1CCCCC1` (stereo not drawn), the Potency result was “inactive”.

On to `Cc1ccc(NC(=O)Cn2sc3ccccc3c2=O)cc1`, for which the Potency result is “inactive”.

In the case of `CCCc1ccc(S(=O)(=O)N2CCN(C(=O)c3cc(C)on3)CC2)cc1`, the Potency entry was “inactive”.

For the compound `COc1ccc(S(=O)(=O)N2CCC(C(=O)NCCC(=O)Nc3ccccc3OC)CC2)cc1`, the Potency entry was “inactive”.

As to `CC1(C)OC(=O)C2=C(CC(c3ccccc3)OC2CCc2ccccc2)O1` (stereo not drawn), the Potency entry is “inactive”.

Regarding `CCOc1ccc(S(=O)(=O)NCCC(=O)NNC(=O)c2ccc(F)cc2)cc1`, the Potency result was “inactive”.

Take `O=C(CSc1ncn[nH]1)Nc1nc2c(F)c(F)c(F)cc2s1`: the Potency result was “inactive”.

In the case of `O=C(OCc1ccccc1)N1CCC2CC1c1ccc(-c3ccc4c(c3)OCO4)cc12` (stereo not drawn), the Potency entry was “inactive”.
